This note sets out measurements from PubChem BioAssay (NCI).

Each structure is given as a SMILES string. The panel holds about 79,000 compounds, 15% with a hit somewhere; the sample as a whole holds those more often. A number with no mark means an inactive call. The source made the active and inactive calls. Rule as the data show it: active = growth inhibition above about 70%; inactive = the rest.

The nature of assay [1]: NCI Yeast Anticancer Drug Screen. Data for the rad50 strain (AID 155).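 Also: 0% = growth of vehicle-only cultures of the same strain.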 The conditions noted are these: S. cerevisiae rad50 strain growth inhibition, active compounds read high. The method, boiled down:
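Readout: growth inhibition relative to vehicle-treated cultures. Compound exposure was carried out in a genetically defined yeast strain deficient in DNA damage repair.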

A short description of assay [2]: NCI Yeast Anticancer Drug Screen. Data for the mec2-1 strain (AID 157). The conditions noted are these: S. cerevisiae mec2-1 strain, active compounds read high. Put shortly:
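Test agents were screened against the mec2-1 yeast strain, with defined DNA repair or cell cycle alteration. Growth was scored as inhibition against vehicle-only controls.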

The nature of assay [3]: NCI Yeast Anticancer Drug Screen. Data for the sgs1 mgt1 strain (AID 161).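 Also: 0% = growth of cultures given vehicle only.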 The conditions noted are these: S. cerevisiae sgs1 mgt1 strain, active compounds read high. Put shortly: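 Mutant yeast exposed to compound; growth scored against vehicle-only wells.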
The nature of assay [4]: NCI Yeast Anticancer Drug Screen. Data for the cln2 rad14 strain (AID 165).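 Also: 0% = growth equal to vehicle treated cultures.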 The conditions noted are these: S. cerevisiae cln2 rad14 strain, active compounds read high. Put shortly:
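Growth of compound-exposed yeast (cln2 rad14 genotype) measured and expressed as inhibition relative to vehicle.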

Assay [5] is described as follows: NCI Yeast Anticancer Drug Screen. Data for the bub3 strain (AID 167). The conditions noted are these: S. cerevisiae bub3 mutant strain, active compounds read high. The method, boiled down:
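Readout: yeast growth inhibition, expressed relative to vehicle-only wells. The test organism is a mutant strain from a panel with lesions in DNA repair or checkpoint genes.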

The nature of assay [6]: NCI Yeast Anticancer Drug Screen. Data for the mlh1 rad18 strain (AID 175). The conditions noted are these: S. cerevisiae mlh1 rad18 strain growth inhibition, active compounds read high. Put shortly: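 In this whole-cell yeast screen, a strain with altered DNA damage repair is challenged with compound, and its growth is measured against matched vehicle-treated controls.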
Where [7] appears, read: at 5.0 µM (retest, dose inferred, filed as 0.5).
Setting [8] is: at 50.0 µM (retest, dose inferred, filed as 5.0).

`COc1ccc(C(CC(=O)c2ccccc2)Sc2ccccc2N)cc1` (stereo not given): the growth inhibition is 46% in assay [1] (setting [7]); 52% in assay [1] (setting [8]); -4.15% in assay [1] (at 50.0 µM); 54% in assay [2] (setting [7]); 51% in assay [2] (setting [8]); 26.9% in assay [2] (at 50.0 µM). The growth inhibition in assay [3] (setting [7]) is -13%; in assay [3] (setting [8]), 32%; in assay [3] (at 50.0 µM) it was 32.4%; in assay [4] (setting [7]) it was 44%; in assay [4] (setting [8]) it was 20%; in assay [4] (at 50.0 µM), -13.3%. Besides, the growth inhibition in assay [5] (setting [7]) was 35%; in assay [5] (setting [8]), 57%; in assay [5] (at 50.0 µM), 49.8%; in assay [6] (setting [7]), 36%; in assay [6] (setting [8]), 46%; in assay [6] (at 50.0 µM) it was 7.35%.

Turning to `COc1ccccc1Nc1nc(SC)ncc1SC`, the growth inhibition in assay [1] (setting [7]) was -4%; in assay [1] (setting [8]), 91% (active); in assay [1] (at 50.0 µM), 95.1% (active); in assay [2] (setting [7]), -12%; in assay [2] (setting [8]) it was 75% (active); in assay [2] (at 50.0 µM), 96.4% (active). Also, the growth inhibition in assay [3] (setting [7]) is -5%; in assay [3] (setting [8]) it was 69%; in assay [3] (at 50.0 µM), 94% (active); in assay [4] (setting [7]), -8%; in assay [4] (setting [8]) it was 30%; in assay [4] (at 50.0 µM) it was 41.9%. Besides, the growth inhibition was 1% in assay [5] (setting [7]); 93% (active) in assay [5] (setting [8]); 98% (active) in assay [5] (at 50.0 µM); -6% in assay [6] (setting [7]); 82% (active) in assay [6] (setting [8]); 92.2% (active) in assay [6] (at 50.0 µM).

With `NC(=O)C(=O)N/N=C/c1ccc([N+](=O)[O-])o1`, the growth inhibition in assay [1] (setting [7]) was 14%; in assay [1] (setting [8]), 49%; in assay [1] (at 50.0 µM), 32.4%; in assay [2] (setting [7]), 6%; in assay [2] (setting [8]) it was 31%; in assay [2] (at 50.0 µM), 25.4%. Besides, the growth inhibition was 2% in assay [3] (setting [7]); 42% in assay [3] (setting [8]); 71.7% (active) in assay [3] (at 50.0 µM); -1% in assay [4] (setting [7]); 18% in assay [4] (setting [8]); 2.8% in assay [4] (at 50.0 µM). For the same compound, the growth inhibition is 37% in assay [5] (setting [7]); 35% in assay [5] (setting [8]); 14.3% in assay [5] (at 50.0 µM); 16% in assay [6] (setting [7]); 65% in assay [6] (setting [8]); 56.1% in assay [6] (at 50.0 µM).

With `Cc1ccc2c(C3Cc4ccccc4N3C(=O)/C=C\C(=O)O)c(C)[nH]c2c1` (stereo not given), the growth inhibition was 23% in assay [1] (setting [7]); 85% (active) in assay [1] (setting [8]); 87.5% (active) in assay [1] (at 50.0 µM); 24% in assay [2] (setting [7]); 91% (active) in assay [2] (setting [8]); 88.7% (active) in assay [2] (at 50.0 µM). In addition, the growth inhibition in assay [3] (setting [7]) was 37%; in assay [3] (setting [8]), 89% (active); in assay [3] (at 50.0 µM) it was 92.7% (active); in assay [4] (setting [7]), 27%; in assay [4] (setting [8]), 82% (active); in assay [4] (at 50.0 µM), 90.1% (active). The growth inhibition was 35% in assay [5] (setting [7]); 90% (active) in assay [5] (setting [8]); 90.6% (active) in assay [5] (at 50.0 µM); 39% in assay [6] (setting [7]); 95% (active) in assay [6] (setting [8]); 89.1% (active) in assay [6] (at 50.0 µM).

`C=C(CN(C)C)C(=O)c1ccccc1`: the growth inhibition in assay [1] (setting [7]) is -5%; in assay [1] (setting [8]), 4%; in assay [1] (at 50.0 µM), 56.6%; in assay [2] (setting [7]) it was 8%; in assay [2] (setting [8]), 41%; in assay [2] (at 50.0 µM), 65%. In addition, the growth inhibition in assay [3] (setting [7]) is 8%; in assay [3] (setting [8]) it was 17%; in assay [3] (at 50.0 µM) it was 56%; in assay [4] (setting [7]), -26%; in assay [4] (setting [8]), 12%; in assay [4] (at 50.0 µM), 9.55%. Besides, the growth inhibition in assay [5] (setting [7]) was -20%; in assay [5] (setting [8]), 19%; in assay [5] (at 50.0 µM) it was 77.7% (active); in assay [6] (setting [7]), -4%; in assay [6] (setting [8]), 17%; in assay [6] (at 50.0 µM), 74.8% (active).

`CS(=O)(=O)OCC(COS(C)(=O)=O)C(c1ccccc1)c1ccccc1Br` (stereo not given): the growth inhibition in assay [1] (setting [7]) was 12%; in assay [1] (setting [8]), 34%; in assay [1] (at 50.0 µM), 28.4%; in assay [2] (setting [7]) it was 7%; in assay [2] (setting [8]) it was 29%; in assay [2] (at 50.0 µM) it was 36%. For the same compound, the growth inhibition in assay [3] (setting [7]) was 14%; in assay [3] (setting [8]), 47%; in assay [3] (at 50.0 µM) it was 37.1%; in assay [4] (setting [7]), 16%; in assay [4] (setting [8]), 44%; in assay [4] (at 50.0 µM) it was 13.1%. For the same compound, the growth inhibition is -1% in assay [5] (setting [7]); 16% in assay [5] (setting [8]); 5.4% in assay [5] (at 50.0 µM); 7% in assay [6] (setting [7]); 51% in assay [6] (setting [8]); 56.2% in assay [6] (at 50.0 µM).

On to `Nc1ccc2c(SCCCCCCCCSc3c4ccccc4nc4cc(N)ccc34)c3ccccc3nc2c1`, for which the growth inhibition in assay [1] (setting [7]) is 1%; in assay [1] (setting [8]), 74% (active); in assay [1] (at 50.0 µM), 48.9%; in assay [2] (setting [7]), 1%; in assay [2] (setting [8]), 67%; in assay [2] (at 50.0 µM), 9.15%. For the same compound, the growth inhibition in assay [3] (setting [7]) is -2%; in assay [3] (setting [8]), 72% (active); in assay [3] (at 50.0 µM), 22.9%; in assay [4] (setting [7]), -4%; in assay [4] (setting [8]), 32%; in assay [4] (at 50.0 µM) it was 33.2%. Moreover, the growth inhibition in assay [5] (setting [7]) was -3%; in assay [5] (setting [8]), 72% (active); in assay [5] (at 50.0 µM) it was -4.05%; in assay [6] (setting [7]) it was 2%; in assay [6] (setting [8]) it was 94% (active); in assay [6] (at 50.0 µM), 32%.

On to `C=CS(=O)(=O)c1ccc(Cl)cc1`, for which the growth inhibition in assay [1] (setting [7]) was -116%; in assay [1] (setting [8]), 97% (active); in assay [1] (at 50.0 µM) it was 99.7% (active); in assay [2] (setting [7]) it was -19%; in assay [2] (setting [8]) it was 98% (active); in assay [2] (at 50.0 µM), 99.7% (active). Moreover, the growth inhibition in assay [3] (setting [7]) is -23%; in assay [3] (setting [8]), 98% (active); in assay [3] (at 50.0 µM), 99.2% (active); in assay [4] (setting [7]), -42%; in assay [4] (setting [8]) it was 98% (active); in assay [4] (at 50.0 µM) it was 99.1% (active). Further, the growth inhibition in assay [5] (setting [7]) was -34%; in assay [5] (setting [8]), 98% (active); in assay [5] (at 50.0 µM), 99.4% (active); in assay [6] (setting [7]) it was -73%; in assay [6] (setting [8]), 97% (active); in assay [6] (at 50.0 µM), 99% (active).

Regarding `N=C(N)SCc1ccc(Br)cc1`, the growth inhibition in assay [1] (setting [7]) was -13%; in assay [1] (setting [8]) it was -17%; in assay [1] (at 50.0 µM) it was -2.75%; in assay [2] (setting [7]) it was -29%; in assay [2] (setting [8]), -23%; in assay [2] (at 50.0 µM), 13.8%. Moreover, the growth inhibition is -20% in assay [3] (setting [7]); -15% in assay [3] (setting [8]); -15.9% in assay [3] (at 50.0 µM); -16% in assay [4] (setting [7]); -4% in assay [4] (setting [8]); 27.6% in assay [4] (at 50.0 µM). The growth inhibition is -18% in assay [5] (setting [7]); 35% in assay [5] (setting [8]); 16.9% in assay [5] (at 50.0 µM); -29% in assay [6] (setting [7]); 2% in assay [6] (setting [8]); 19.9% in assay [6] (at 50.0 µM).

Consider `c1cc2c(c3c1CN(C1CCCCC1)CO3)OCN(C1CCCCC1)C2`, for which the growth inhibition is 2% in assay [1] (setting [7]); 19% in assay [1] (setting [8]); -11% in assay [1] (at 50.0 µM); 4% in assay [2] (setting [7]); 10% in assay [2] (setting [8]); -29.6% in assay [2] (at 50.0 µM). Further, the growth inhibition in assay [3] (setting [7]) is 6%; in assay [3] (setting [8]), 16%; in assay [3] (at 50.0 µM), 32.1%; in assay [4] (setting [7]), -12%; in assay [4] (setting [8]), 16%; in assay [4] (at 50.0 µM), -27.2%. For the same compound, the growth inhibition in assay [5] (setting [7]) was 5%; in assay [5] (setting [8]), 28%; in assay [5] (at 50.0 µM), 65%; in assay [6] (setting [7]), 6%; in assay [6] (setting [8]) it was 10%; in assay [6] (at 50.0 µM), 12.4%.
